AmpC inh detg = qHTS Inhibitors of AmpC Beta-Lactamase (assay with detergent); AID 485294, 2010; AmpC hydrolysis of nitrocefin, absorbance 480 nm, 0.01% Triton; Potency, µM (highest dose often 114 µM), inactives show at the highest dose activity change, negative = inhibition, usual class: inhibitors; P00811; 0.041% of 370,000 active;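 note: potency is the fitted concentration of half-maximal effect; 0% = no-compound wells and -100% = no-enzyme wells; nearly all actives have a fitted effect of over 25% in size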
Target sequence (P00811 whole entry, looked up): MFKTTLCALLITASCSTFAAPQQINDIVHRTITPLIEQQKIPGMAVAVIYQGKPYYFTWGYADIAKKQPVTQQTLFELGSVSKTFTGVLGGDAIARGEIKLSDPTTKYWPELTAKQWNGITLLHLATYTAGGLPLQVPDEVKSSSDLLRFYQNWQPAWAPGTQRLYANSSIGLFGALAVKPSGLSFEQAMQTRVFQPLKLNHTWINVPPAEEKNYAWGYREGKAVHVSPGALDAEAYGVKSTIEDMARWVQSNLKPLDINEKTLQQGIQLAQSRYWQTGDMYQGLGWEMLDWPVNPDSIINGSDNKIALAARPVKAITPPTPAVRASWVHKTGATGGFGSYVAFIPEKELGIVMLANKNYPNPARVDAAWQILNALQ
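20 mM phosphate pH 7.0 + 0.01% (detergent screen) or 0.0001% Triton X-100; 5.3 nM AmpC reagent; cpd preinc 15 min RT; nitrocefin (800 uM stock) to start; A480 q20 s × 4 min; Activity was normalised to no-enzyme and no-compound control wells.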
AmpC inh no detg = qHTS Inhibitors of AmpC Beta-Lactamase (assay without detergent); P00811; Potency, µM (highest dose often 57.1 µM), inactives show at the highest dose activity change, negative = inhibition, most hits filed as inhibitors; AmpC nitrocefin hydrolysis, absorbance 480 nm, 0.0001% Triton; AID 485341, 2010; 0.52% of 330,000 active;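 note: potency is the fitted concentration of half-maximal effect; plate controls were no compound for no effect and no enzyme for full effect; nearly all actives have a fitted effect of over 20% in size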
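20 mM phosphate pH 7.0 + 0.01% (detergent screen) or 0.0001% Triton X-100; 5.3 nM AmpC reagent; cpd preinc 15 min RT; nitrocefin (800 uM stock) to start; A480 q20 s × 4 min; Activity was normalised to no-enzyme and no-compound control wells.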
HCV inh = qHTS Assay for Inhibitors of Hepatitis C Virus (HCV); AID 651820, 2012; 3.4% of 340,000 active; Huh7.5.1 HCVcc-Cre infection, luciferase reporter, 44 h; Potency, µM (top dose mostly 41.8 µM), for the others: top-dose activity change, negative = inhibition, hits mostly inhibitors; note: potency is the fitted concentration of half-maximal effect
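Cells (1,000/well) were plated 4 h before compound, then infected with HCVcc-Cre virus (~0.5 moi). After 44 h further culture, infection was read as luciferase luminescence following a 15 min substrate incubation at room temperature.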
HCMV antiviral = qHTS Assay for inhibitors of the human cytomegalovirus (HCMV) | HFF cells, HCMV-luciferase reporter, 72 h; stronger effect = lower value | 4.5% of 410,000 active | AID 1259415, 2018 | activity change, negative = inhibition, % at 57.5 µM; in the data active = activity change below about -60%; inconclusive = no clear call, values can overlap the other calls; inactive = above about -39%
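Compounds were evaluated in HFFs infected with an HCMV luciferase reporter virus (MOI 1 PFU/cell). Luciferase in lysates collected 72 h post infection served as the replication measure.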
FMDV inh = High Throughput Screening for Foot and Mouth Disease Virus Antivirals; FMDV antiviral cell-based qHTS; Potency, µM (series often up to 57.9 µM), for inactives: at the top dose activity change, negative = inhibition, most hits filed as inhibitors; 1.2% of 410,000 active; calls by dose curve; tested in HEK293T cells; note: read-out not given here; potency is the fitted concentration of half-maximal effect; nearly all actives have a fitted effect of over 45% in size
The depositor's hits bear a star; u = inconclusive; x = no result given; ! = a repeat was not active; [ ] = another dose, or the depositor's remark. Shown are actives, neighbours in structure and some others; about 7.3% of the full set was active somewhere. Unless noted, calls come from the whole dose curve; as a rule, active = well fitted curve in the direction sought with a large enough effect; inconclusive = small, poorly fitted or top-dose-only effect, or another doubt; inactive = no such curve, though single readings can be large; an effect the other way counts as inactive or inconclusive. Unless noted, % is set by controls: 0 for no effect and ±100 for the full control effect.

SMILES	AmpC inh detg	AmpC inh no detg	HCV inh	HCMV antiviral	FMDV inh
O=C(Nc1cc(S(=O)(=O)N2CCOCC2)ccc1OCC(F)(F)F)C1=COCCO1	-7%	39%	u	-8	-12%
CC(NC(=O)CSc1nc2sc3c(c2c(=O)n1-c1ccccc1)CCCC3)c1ccccc1 (centres undefined)	u	-14%	1%	-81*	x
O=C(NCCCN1CCOCC1)NC12CC3CC(CC(C3)C1)C2	-2%	-16%	22%	-24	-21%
CCOc1ccc(NC(=O)CSC2=Nc3ccccc3C3=NC(CC(=O)NCc4ccccc4OC)C(=O)N23)cc1 (centres undefined)	10%	x	x	0	-9%
COc1ccc(NC2=C(NC(C)=O)C(=O)c3ccccc3C2=O)cc1	0%	-9%	u	-67*	0%
COc1ccccc1-c1nc(SCC(=O)N(C)c2ccccc2)c2c(=O)n(C)c(=O)n(C)c2n1	u	-22%	6.3µM*	9	-26%
COC(=O)C/C=C/[C@@H](C)[C@@H](/C=N/OC[C@@H](C)[C@H](OCc1ccccc1)C(C)C)NS(=O)(=O)c1ccc(C)cc1	u	28µM*	-15%[8.37 µM]	x	x
Cc1ccc(S(=O)(=O)Nc2ccc(F)c(F)c2O)cc1	x	x	x	-11	10%
COc1ccc(/C=C(\C#N)C(=O)OCC(=O)NCc2ccccc2Cl)cc1	1%	-24%	0%	-28	10%
COc1ccc(N(C(=O)c2csnn2)C(C(=O)NC2CCCC2)c2cccs2)cc1 (centres undefined)	6%	-17%	1%	-5	27%
O=C1N/C(=N/O)S/C1=C/c1cccnc1	u	-1%	19%	-4	18%
C=C1[C@H](C)CN(S(=O)C(C)(C)C)[C@H]1CCO (some centres undefined)	x	x	x	-5	x
CN(C(=O)CN1CCN(c2cc(-c3ccc(-c4ccccc4)cc3)ncn2)CC1)c1ccccc1	x	x	x	-67*	22µM*
CCOc1ccc(-c2nc3c(s2)CCc2onc(-c4ccc(OC)cc4)c2-3)cc1	x	x	9%	-60*	-15%
Cc1nnsc1C(=O)Nc1ccc(S(=O)(=O)N2CCCCC2C)cc1 (centres undefined)	-10%	-31%	u	-32	-23%
Cc1nc(S(=O)(=O)N(C)c2ccccc2)c(C#N)c(C)c1Cl	-4%	-25%	-25%	-97*	u
CCCc1cc(=O)[nH]c(SCc2nc(-c3ccccc3)no2)n1	16%	x	x	0	-8%
COc1ccccc1CNC(=O)Cn1c(=O)nc(-c2ccccc2)c2ccccc21	9%	x	x	13	5%
COc1cc(-c2nc3ccccn3c2Nc2ccccc2C)ccc1O	19%	x	x	-3	-15%
Cc1ccc(OCCn2cc(C(=S)N3CCCC3)c3ccccc32)cc1C	4%	-26%	u	-98*	-18%
CCc1ccc(-n2nc(C)c3c2NC(=O)CSC3c2ccc(OC)cc2OC)cc1 (centres undefined)	-5%	x	x	-67*	-23%
O=C(COc1cc2oc(=O)c3c(c2cc1Cl)CCCC3)NCc1cccnc1	4%	-16%	u	u	-10%
CC(C)C[C@H]1CNC(=S)N1CC1CCN(CCCC2CCCCC2)CC1	x	x	-42%	-19	u
CC(=O)Oc1ccc2ccccc2c1C(NC(=O)Cc1ccccc1)c1ccc(Cl)cc1 (centres undefined)	-5%	-24%	10µM*	-28	u
CC(=O)c1c(C)[nH]c(C(=O)OCC(=O)Nc2ccc(Cl)c(S(=O)(=O)N(C)C)c2)c1C	0%	-40%	4µM*	0	28µM*
SMILES	AmpC inh detg	AmpC inh no detg	HCV inh	HCMV antiviral	FMDV inh
CCc1nc2ccc(C(=O)N(C)CCCN(C)C)cn2c1N(CC)CCOC	x	x	x	-10	-7%
CCCCN(C(=O)c1nn(C)c(=O)c2ccccc12)c1c(N)n(CC(C)C)c(=O)[nH]c1=O	-19%	-12%	3%	0	-6%
COCc1c(C(=O)N2CCC(N(C)C)C2)cnn1-c1ncc2c(n1)-c1ccccc1CCC2 (centres undefined)	x	x	x	x	-9%
CNCCc1ccc(O)c(O)c1	x	x	-11%	53	-20%
COc1ccc(/C=C2\N=C(c3ccccc3Cl)NC2=O)cc1	-6%	-40%	u	-73*	53%
CCCCCCc1c(C)c2c(cc(C)c3c(C)coc32)oc1=O	11%	x	x	2	-14%
CCOc1ncccc1C(=O)Nc1ccc(S(=O)(=O)Nc2cc(C)nc(C)n2)cc1	x	15%	4%	19	60%
CSc1ccccc1NC(=O)CSc1cccc[n+]1[O-]	x	-20%	11%	-100*	-1%
CC(=O)NCc1ccc(C(=O)CCl)s1	-5%	-29%	u	-16	28µM*
COc1ccc(NS(=O)(=O)c2cccc(C(=O)N/N=C(\C)c3cccnc3)c2)cc1	-10%	16%	-3%	-8	17%
CC(=O)C1=C(O)C(=O)N(c2ccccn2)C1c1cccc(F)c1 (centres undefined)	-4%	-11%	3%	-9	3%
CC(CCc1ccccc1)NC(=O)c1cccc(F)c1 (centres undefined)	4%	1%	-3%	-31	-11%
CCOC(=O)c1c(C)n(-c2ccc(C)cc2)c2ccc(O)c(CN(C)C)c12	-2%	63%	-7%	-88*	-17%
CC(=O)C1=C(C)N(Cc2ccc(Cl)cc2)C(=S)NC1c1cccc(Br)c1 (centres undefined)	x	x	x	-9	x
Cc1ccc(OCCn2cc(C(=O)C3CCCCC3)c3ccccc32)cc1	-3%	x	x	-101*	-15%
CCCN1CCC(=O)N([C@H](CO)CC(C)C)CC1	u	-16%	42%	-61*	-10%
O=C1c2ccccc2C(=O)c2c1ccc(O)c2O	x	x	16%	18	-14%
COC(=O)c1ccc2nc(-c3ccc(OC)c(OC)c3)c(Cc3cccc(F)c3)n2c1	x	x	x	13	-17%
COc1ccc(CCn2c(=N)c(C(=O)NC3CCCC3)cc3c(=O)n4ccccc4nc32)cc1	-10%	-25%	u	-101*	-17%
O=C(c1ccc(-n2ccnc2)cc1)N1CCCC(CO)(Cc2cccc(Cl)c2)C1 (centres undefined)	u	104%	-28%	-5	-20%
CN(C)[C@@H]1C(=O)C(C(N)=O)=C(O)[C@@]2(O)C(=O)C3=C(O)c4c(O)ccc(Cl)c4[C@@](C)(O)[C@H]3C[C@@H]12	0%	-37%	0.89µM*	37	u
O=C(Nc1nc2ccccc2s1)c1cc(-c2ccccc2)nn1-c1ccccc1	u	-25%	u	-75*	-24%
Cc1cc2ccccc2n1CCNC(=O)Cc1cccc2ccccc12	u	-16%	6.3µM*	34	-27%
COc1ccc(NC(=S)NC(NC(=O)c2cccc(Cl)c2)C(Cl)(Cl)Cl)c([N+](=O)[O-])c1 (centres undefined)	-9%	-16%	11µM*!	-88*	-24%
COc1ccc(NC(=S)NC(NC(=O)CF)C(Cl)(Cl)Cl)c([N+](=O)[O-])c1 (centres undefined)	u	-28%	35%	22	8%

Assay outcomes deposited in PubChem BioAssay by National Center for Advancing Translational Sciences (NCATS).
